Assay outcomes deposited in PubChem BioAssay by National Center for Advancing Translational Sciences (NCATS).
miR-21 act = qHTS Assay for Modulators of miRNAs and/orActivators of miR-21; Potency, µM (doses to about 38.3 µM), inactives show at the top dose activity change, positive = activation, most hits filed as activators; HeLa miR-21 FLuc reporter, luciferase, 48 h; 340,000 tested, under 10 active; AID 2288, 2010;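 further: % of control where 0% means no effect; miR-21 action dims this reporter so a rising signal means less miR-21 action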
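HeLa cells endogenously expressing miR-21, stably carrying CMV-driven firefly luciferase with a downstream miR-21 binding site, 2000 cells/well. Titrations up to approximately 40 uM, 48 hours; luciferase luminescence read.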
TDP1 inh = qHTS Assay for Inhibitors of Tyrosyl-DNA Phosphodiesterase (TDP1); Tyrosyl-DNA phosphodiesterase 1 (Homo sapiens), Q9NUW8; recombinant TDP1, AlphaScreen DNA substrate cleavage; Potency, µM (doses to about 130 µM), for inactives: at the highest dose activity change, negative = inhibition, hits mostly inhibitors; hit rate 0.28% among 350,000; AID 485290, 2010; further: potency means the concentration at half of the fitted maximal effect; on the % scale 0 is the no-effect control and ±100 the full control effect; nearly all actives have a fitted effect of over 40% in size
Target sequence (Q9NUW8 whole entry, looked up): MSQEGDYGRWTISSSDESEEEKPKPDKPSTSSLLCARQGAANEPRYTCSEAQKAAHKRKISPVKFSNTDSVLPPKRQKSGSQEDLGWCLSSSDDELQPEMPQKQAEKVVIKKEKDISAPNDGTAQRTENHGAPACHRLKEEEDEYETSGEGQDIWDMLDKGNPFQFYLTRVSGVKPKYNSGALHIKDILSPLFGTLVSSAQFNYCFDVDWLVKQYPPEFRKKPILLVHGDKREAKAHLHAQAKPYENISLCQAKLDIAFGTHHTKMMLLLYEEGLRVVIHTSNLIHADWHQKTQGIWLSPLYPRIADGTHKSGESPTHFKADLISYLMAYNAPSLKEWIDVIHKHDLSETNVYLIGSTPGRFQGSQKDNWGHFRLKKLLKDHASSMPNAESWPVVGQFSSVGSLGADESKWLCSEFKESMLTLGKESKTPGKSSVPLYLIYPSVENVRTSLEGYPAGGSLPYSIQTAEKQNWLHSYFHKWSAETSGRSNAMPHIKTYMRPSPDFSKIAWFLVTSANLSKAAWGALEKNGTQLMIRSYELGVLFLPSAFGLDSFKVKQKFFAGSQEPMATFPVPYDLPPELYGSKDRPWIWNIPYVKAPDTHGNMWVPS
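Signal: AlphaScreen proximity between streptavidin donor and anti-FITC acceptor beads on intact substrate. Reaction: Tdp1 1 nM, substrate 15 nM final, 5 min RT after 15 min compound preincubation.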
DT40 TDP1 no CPT = qHTS for Inhibitors of human tyrosyl-DNA phosphodiesterase 1 (TDP1): qHTS in cells in absence of CPT; DT40 Tdp1-/- hTDP1 cells, no CPT, ATP luminescence, 48 h; Potency, µM (doses to about 46.2 µM), inactives show at the highest dose activity change, negative = growth inhibition, hits mostly inhibitors; hit rate 15% among 420,000; further: potency means the concentration at half of the fitted maximal effect; on the % scale 0 is the no-effect control and ±100 the full control effect; nearly all actives have a fitted effect of over 55% in size
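Cells were dispensed at 400 per well, compounds added by pin tool, plates incubated ≥48 hr at 37 °C, then CellTiter-Glo added for 30 min at room temperature before luminescence reading. Line: DT40 Tdp1-/- complemented with hTDP1; camptothecin omitted.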
uPA surface inh = qHTS for Inhibitors of Cell Surface uPA Generation | cell surface uPA generation assay, qHTS | Potency, µM (highest dose often 38.3 µM), without a hit: top-dose activity change, negative = inhibition, actives largely listed as inhibitors | hit rate 0.31% among 330,000 | AID 540303, 2011; active means well fitted inhibition curve with a large enough effect; inconclusive means small, poorly fitted or top-dose-only effect; inactive means no such curve, though single readings can be large or run the other way; tested in mouse RAW 264.7 cells; further: potency means the concentration at half of the fitted maximal effect; on the % scale 0 is the no-effect control and ±100 the full control effect; nearly all actives have a fitted effect of over 55% in size
DT40 TDP1 CPT = qHTS for Inhibitors of human tyrosyl-DNA phosphodiesterase 1 (TDP1): qHTS in cells in presence of CPT; chicken DT40 Tdp1-/-;hTDP1 cells + 20 nM CPT, ATP luminescence, 48 h; Potency, µM (doses to about 46.2 µM), inactives show top-dose activity change, negative = growth inhibition, hits mostly inhibitors; hit rate 12% among 420,000; further: potency means the concentration at half of the fitted maximal effect; on the % scale 0 is the no-effect control and ±100 the full control effect; nearly all actives have a fitted effect of over 55% in size
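Chicken DT40 Tdp1-/- cells stably complemented with human TDP1 were seeded at 400 cells/well in medium containing 20 nM camptothecin, exposed to pin-transferred compounds, and grown at 37 °C for at least 48 hr. Viability was read as ATP luminescence.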
Starred values were filed as active, the others as inactive; u = inconclusive; x = no result shown. Compounds with a hit are over-represented: about 16% of the library has one in this group of screens. Unless noted, the call rests on the fitted dose curve; in most records, active means well fitted curve in the direction sought with a large enough effect; inconclusive means small, poorly fitted or top-dose-only effect, or another doubt; inactive means no such curve, though single readings can be large; an effect the other way counts as inactive or inconclusive.

SMILES | miR-21 act | TDP1 inh | DT40 TDP1 no CPT | uPA surface inh | DT40 TDP1 CPT
CCOc1ccc(CC(=O)N2CCN=C2SCc2ccc([N+](=O)[O-])cc2)cc1 | 7.8% | 5.4% | 29.1µM* | 6.7% | u
O=C(Nc1ccc2c(c1)OCO2)c1cc2ncc(Br)cn2n1 | -11.7% | -9.8% | 20.6µM* | 2.5% | u
CCn1c(SCC(=O)c2ccccc2)nnc1-c1cc2cc(Br)ccc2o1 | -9.7% | 3.2% | 9.2µM* | -1.0% | u
COc1cc(OC)cc(C(=O)Oc2ccc(/C=N/Nc3nc4ccccc4s3)cc2OC)c1 | -56.0% | 5.1% | u | -4.7% | u
C=CC[C@H](CC(=O)NCCO)C(=O)N[C@@H](COC(=O)[C@H](CC=C)CC(=O)OC(C)(C)C)Cc1ccccc1 | x | 0.0% | -20.2% | -4.2% | u
Cc1ccc(-n2[nH]c(C)c(/C=N/NC(=O)c3ccc(O)cc3O)c2=O)cc1 | -5.3% | x | 5.17µM* | u | 11.6µM*
Nc1nc(Cl)nc2c1ncn2C1CCC(CO)O1 (configuration not stated) | x | x | 1.46µM* | x | 1.03µM*
Cc1ccc(CNc2nc(N)c([N+](=O)[O-])c(NCc3ccccc3)n2)cc1 | -3.2% | 2.7% | -11.4% | -2.1% | -1.7%
Cc1cccc(C(=O)OCC(=O)c2c(N)n(CC(C)C)c(=O)n(C)c2=O)c1O | x | x | 23.1µM* | -7.2% | 23.1µM*
O=C(Cn1[nH]c(=O)c2ccccc2c1=O)OCC(=O)N(Cc1ccccc1)Cc1ccccc1 | -1.4% | 3.6% | -24.9% | 3.2% | u
O=c1c2ccccc2nc(-c2ccco2)n1CCc1ccc(O)cc1 | 8.1% | x | 5.8µM* | 1.3% | u
Cc1ccc(CS(=O)(=O)c2nc3c(c(N(C)C)n2)CCCC3)cc1 | 1.0% | 5.4% | -6.4% | x | 14.4%
COc1cc(OC)c2ccc(=O)oc2c1C(CC(=O)N1CCCC1)c1ccc2c(c1)OCO2 (configuration not stated) | -12.2% | x | u | 8.8% | u
Cc1cccc(CC(=O)NCCc2csc(-c3ccc(C(F)(F)F)cc3)n2)c1 | -0.1% | 0.0% | 14.6µM* | x | 16.4µM*
Cc1cccc(Nc2c3c(nc4nncn24)CCC3)c1 | -22.7% | 2.3% | -22.9% | x | -24.2%
CC(=O)CC1OC(=O)C(Br)=C1NCc1ccccc1 (configuration not stated) | u | 0.0% | 1.46µM* | 19.0% | 0.92µM*
CCc1ccc(-c2cc3c(=O)n(CC(=O)NCCCN4CCN(C)CC4)ncn3n2)cc1 | -18.8% | 2.3% | 0.1% | -16.4% | -28.9%
Cc1ccc2cccc(NS(=O)(=O)c3ccccc3)c2n1 | -3.4% | 2.5% | 20.6µM* | -10.2% | u
COc1ccc(C2=NN(CC(=O)NCC(OC)OC)C(=O)CC2)cc1 | 0.6% | x | -7.2% | 4.7% | -1.9%
COc1ccc(N(CC(=O)Nc2cc(C)ccc2C)S(=O)(=O)c2ccccc2[N+](=O)[O-])c(OC)c1 | 5.0% | 2.5% | 11.6µM* | 0.1% | u
Cc1cc(NC(=O)CC#N)n(-c2nc3ccccc3[nH]2)n1 | -24.5% | 8.2% | u | -10.3% | u
COc1cccc(N2CCN(c3c(C#N)c(C(F)(F)F)nn3C)CC2)c1 | 20.1% | 4.7% | 8.2µM* | 8.6% | 23.1µM*
COc1ccc(NC(=O)c2ccco2)cc1NC(=O)c1cccc(C)c1OC | -1.9% | 4.2% | 11.6µM* | x | 20.6µM*
Cc1nc([N+](=O)[O-])c(Br)n1CC(=O)c1ccc(Cl)cc1 | u | 6.0% | 7.31µM* | -14.0% | 8.2µM*
Cc1ccc(N(CC(=O)Nc2cc(C)ccc2C)S(=O)(=O)c2c(C)noc2C)cc1 | 17.7% | 0.0% | 23.1µM* | x | u
SMILES | miR-21 act | TDP1 inh | DT40 TDP1 no CPT | uPA surface inh | DT40 TDP1 CPT
O=C1NC(=S)/C(=C\c2ccc(-c3ccccc3Cl)o2)S1 | -20.3% | 5.6% | 13µM* | 2.6% | 23.1µM*
C=CCn1c(SCC(=O)c2[nH]c(C)c(C(=O)OCC)c2C)nc2scc(-c3ccc(OC)cc3)c2c1=O | -1.4% | 0.6% | 14.6µM* | -1.2% | 9.2µM*
COc1ccc(-n2nc(C(=O)Nc3ccccn3)c3c4ccccc4n(C)c3c2=O)cc1 | -0.6% | 2.3% | -2.5% | x | -0.6%
O=C(Nc1ccc(NC(=O)c2cc3ccccc3o2)cc1)c1ccc2c(c1)OCCO2 | 6.6% | -2.6% | -27.0% | 4.2% | -8.1%
O=C1/C(=C/c2cccc(O)c2)SC(=S)N1CC1CCCO1 (configuration not stated) | -12.7% | 7.0% | u | -0.4% | u
Cc1noc(C(=O)NCc2cccnc2)c1Cl | -3.4% | 5.2% | -10.9% | -3.4% | -11.9%
CC1=C([N+](=O)[O-])C(c2cccc(Br)c2)C2=C(N1)c1ccccc1C2=O (configuration not stated) | 22.8% | 11.9% | 1.84µM* | -10.1% | 1.03µM*
CC(C)c1ccc(/C=N/NC(=O)c2ccccc2Cl)cc1 | -20.4% | 1.1% | 2.91µM* | 3.16µM* | 4.11µM*
OCCN(CCO)CC(O)COc1ccc(C23CC4CC(CC(C4)C2)C3)cc1 (configuration not stated) | 17.6% | 0.0% | 7.31µM* | -11.3% | 7.31µM*
COc1ccc(S(=O)(=O)c2ccc(O)cc2)cc1 | 6.1% | 2.0% | -0.4% | 0.4% | 5.4%
O=C(O)C(CCCCN1C(=O)C2C3C=CC(C3)C2C1=O)N1C(=O)C2C3C=CC(C3)C2C1=O (configuration not stated) | 0.2% | -2.0% | -9.8% | -0.4% | u
Cc1ccc(Cl)cc1N1CCN(Cc2nc3c(c(=O)[nH]c(=O)n3C)n2CCc2ccccc2)CC1 | -7.0% | 2.7% | u | 3.1% | 16.4µM*
COc1cc(CNCc2ccncc2)cc(Br)c1OCc1ccccc1F | 20.3% | 4.9% | u | x | u
C#CCOCCOCCOCCNc1nc(N2CCN(C(=O)[C@H](C)n3cc(CCCN=C(N)N)nn3)CC2)nc(N2CCN(C(=O)[C@H](Cc3ccc(O)cc3)n3cc(CCO)nn3)CC2)n1 | -1.5% | -14.5% | x | x | x
COc1ccc(-c2cn3cccnc3n2)cc1NC(=O)C1CC1 | -2.9% | 5.9% | 3.8% | x | 0.5%
CC(=O)c1c(C)n(-c2ccc(C)cc2C)c2ccc(O)cc12 | 12.6% | x | -21.8% | -4.6% | u
N#CC(c1nc2ccccc2nc1N1CCCCC1)S(=O)(=O)c1ccc(Cl)cc1 (configuration not stated) | -5.2% | 0.0% | x | x | x
c1ccc(Cn2c3ccccc3c3nnc(SCCN4CCCCC4)nc32)cc1 | 2.1% | 5.1% | 23.1µM* | 4.8% | 23.1µM*
COc1cc2c(cc1OC)-c1cc(OCCN3CCOCC3)nc(=O)n1CC2 | -19.4% | 2.0% | u | -4.1% | 23.1µM*
